Screening data deposited in PubChem by Center for Chemical Genomics, University of Michigan.
The entries come from a sample that favours hits as a whole.
Dicer inh: human Dicer pre-microRNA cleavage inhibition; Q9UPY3; cat-ELCCA pre-miR-21 Dicer processing, chemiluminescence; active compounds read high; z-score at 25 µM; 47,000 tested, 6% active; AID 1347074; in the data active = z-score above about 3, passing the limit was not always enough;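 also: plate controls were vehicle for no effect and no enzyme for full effect; higher signal means more uncleaved substrate so more Dicer inhibition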
Active calls of the source: *.

SMILES	Dicer inh
c1ccc(-c2ccc(-c3nc(-c4ccccn4)no3)cc2)cc1	5.2*
COC(CNC(=S)Nc1cccc(Cl)c1Cl)OC	-1.2
CC(C(Sc1ccccc1N)c1ccc(F)cc1)[N+](=O)[O-] (stereo not drawn)	-1.9
Cc1ccc(S(=O)(=O)N2CCC(N)=N2)cc1	-0.2
O=C(c1ccc(Cl)cc1)c1c(Cl)cc(CO)cc1Cl	0.15
N=C(N)SCc1cccc(Cl)c1	1.3
O=C(c1cc2ccccc2s1)N1CCOCC1	3.2*
CCCCCCn1cnc2c(sc3nc4c(cc32)COC(C)(C)C4)c1=O	-1.5
Cc1ccc(Cl)cc1N1C(=O)c2cccnc2C1=O	12
O=C1c2ccccc2C(=O)C1(c1ccccc1)N1CCN(c2ccccn2)CC1	-0.38
CC(C)C(NS(=O)(=O)c1ccc2c3c(cccc13)C(=O)N2C)C(=O)O (stereo not drawn)	2.7
N#CC(=Nc1ccccc1)C1=C(O)c2ccccc2C1=O	-0.66
O=c1c(F)cn(C2CCCO2)c(=O)n1Cc1cccc2ccccc12 (stereo not drawn)	-0.96
CC1(C)CC(=O)C2=C(C1)Nc1cc(C(=O)c3ccccc3)ccc1NC2c1ccc(F)cc1 (stereo not drawn)	-0.51
O=C1CCCC2=C1C(c1cccc(O)c1)n1ncnc1N2 (stereo not drawn)	0.53
COc1ccc(C2Oc3ccccc3C3CC(c4cc(OC)ccc4O)=NN32)cc1 (stereo not drawn)	9.8*
Cc1ccc(Cl)cc1N1C(=O)CC(C)(C)CC1=O	7.2
c1cncc(CN2CNc3nc4ccccc4n3C2)c1	3*
O=C(O)CS(=O)(=O)/C=C/c1ccccc1	19*
O=C1Nc2ccc(S(=O)(=O)NCCO)c3cccc1c23	0.31
O=C(O)/C=C/NNC(=O)c1ccc([N+](=O)[O-])cc1	-0.14
CCNC(=S)Nc1ccc(C)cc1C	-0.32
CCCCNS(=O)(=O)c1cc(-c2nnc3c4ccccc4c(C)nn23)ccc1OC	1.7
COc1cccc(-c2nc3cc(N)ccc3o2)c1	2.8
Cc1ccc(S(=O)(=O)Nc2ccc(O)c3ncccc23)cc1	15*
SMILES	Dicer inh
O=C(O)CSc1n[nH]c(-c2ccc(Cl)cc2)n1	-0.66
CCOC(=O)C1=NOC2C(=O)N(c3ccc(F)cc3)C(=O)C12 (stereo not drawn)	1.3
O=S(=O)(CCc1ccncc1)c1ccc(Cl)cc1	4.3*
CCCCN(C(C)C)S(=O)(=O)c1ccc(C)cc1	-0.26
Cc1ccc2[nH]c(=O)c(-c3noc(-c4ccccc4)n3)cc2c1	12
Cc1onc(-c2c(Cl)cccc2Cl)c1NC(=O)NNc1cc(Cl)ccc1Cl	-0.25
COC(=O)c1c(C)oc2ccc(OC(=O)N3CCOCC3)cc12	5.7*
COc1ccc(C2CC(c3cc(Cl)ccc3O)=NN2)cc1OC (stereo not drawn)	4.4*
CCCNC(=O)c1nn2c(c1Br)NC(c1cccs1)CC2C(F)(F)F (stereo not drawn)	-0.29
Cc1ccc(Cn2c(=O)oc3ccccc32)cc1	-0.05
C=CCN1C(=O)C2(/C(=C(/O)c3ccc(C)cc3)C(=O)C(=O)N2CCCOC)c2ccccc21 (stereo not drawn)	0.49
O=C(NCCc1c[nH]c2ccccc12)c1cc2n(n1)C(C(F)(F)F)CC(c1ccco1)N2 (stereo not drawn)	0.02
COc1cccc(OC)c1C(=O)Oc1ccc2c(=O)c(-c3ccccc3)coc2c1	-0.38
Cc1onc(-c2ccccc2)c1NC(=O)N(C)C1CCCCC1	-0.53
Nc1nnc(-c2ccc(Cl)cc2)s1	8.7*
NC(=O)c1ccc([N+](=O)[O-])cc1C(N)=O	1.3
Cc1cc2n(n1)C(c1ccc3c(c1)OCO3)Nc1c(C)cccc1-2 (stereo not drawn)	3.1*
O=C1CC(c2ccc3c(c2)OCO3)c2c(ccc3ccccc23)N1 (stereo not drawn)	0.95
COC(=O)c1ccc(C2Nn3c(C)nnc3SC2C(=O)Nc2cc(C)ccc2C)cc1 (stereo not drawn)	0.05
CC1=C(C(=O)OC(C)C)C(c2coc3ccccc3c2=O)C2=C(CC(c3cccs3)CC2=O)N1 (stereo not drawn)	3.3*
CCNC(=S)NNC(=O)CN1c2ccccc2Sc2ccccc21	0.53
O=C(CSc1nc2ccccc2nc1N1CCCC1)Nc1ccc(Br)cc1	2.3
CCOc1ccc2[nH]c(C3C(=O)c4ccccc4C3=O)cc(=O)c2c1	-0.57
COC(=O)c1cccc(Nc2nc(-c3cccnc3)nc3ccccc23)c1	-1.3
CC1CCCN(C2CCN(Cc3ccccn3)CC2)C1 (stereo not drawn)	-0.25
SMILES	Dicer inh
Cc1cc(C)c(C(=O)CC2(O)C(=O)Nc3ccc(C)cc32)c(C)c1 (stereo not drawn)	1.2
CC(C)(C)c1ccc2c(c1)CN(Cc1ccccc1)CO2	2.6
Fc1cccc(Cl)c1CSc1nc2cc(Cl)c(Cl)cc2[nH]1	-1
Cc1c(C)c(C)c(CSC(=N)c2ccc[nH]2)c(C)c1C	-0.56
O=C(CSc1nc2ccccc2nc1N1CCOCC1)Nc1cccc(Br)c1	3.2*
COC(=O)/C(=C/N(C)C)NC(=O)c1ccccc1	0.22
COc1cccc(N2CC(=O)N(N)CC2=O)c1	3.8*
Cc1ccc2nc(Nc3nc(C)c4ccccc4n3)[nH]c(=O)c2c1	-0.36
CCOC(=O)c1cnn(-c2ncnc3sc4c(c23)CCN(C(=O)OCC)C4)c1N	2.5
COc1cc(S(=O)(=O)N2CCC(C)CC2)ccc1Cl	-0.36
C=CCOC(=O)C1=C(C)N=C2SCCC(=O)N2C1c1ccc(OC)cc1 (stereo not drawn)	0.02
Nc1nonc1C(=O)NCCNCc1cccs1	-0.27
COc1ccccc1NC(=O)NNC(=S)NCC(OC)OC	-0.02
Clc1cc(Cl)c(Nc2nc3c(s2)Cc2ccccc2-3)cc1Cl	-0.73
CCOc1ccc(C2c3c(oc4ccccc4c3=O)C(=O)N2c2nc(C)c(C)s2)cc1 (stereo not drawn)	0.15
O=S(=O)(c1ccc2c(c1)Cc1cc(S(=O)(=O)N3CCCCC3)ccc1-2)N1CCCCC1	-0.07
O=C(COc1ccc2ccccc2c1)NS(=O)(=O)c1ccccc1	0.35
COc1ccc(O)c(C2=NN3C(C2)c2ccccc2OC3c2ccncc2)c1 (stereo not drawn)	11*
O=C(Nc1ccccc1)c1sc2ccccc2c1Cl	-1.5
Cc1ccc(C(=O)NC(=S)NNc2ncc(C(F)(F)F)cc2Cl)cc1	-0.66
Cc1noc(C(F)(F)F)c1C(=O)O/N=C(\N)c1ccc(Cl)cc1	0.52
Cc1ccc2ncnc(Nc3ccc(Cl)cc3)c2c1	-0.33
CC1(C)CC(=O)C=C(Sc2ccc(C#N)cc2[N+](=O)[O-])S1	0.96
CC(C)(O)C#Cc1ccc(/C=N/Nc2c(Cl)cc(Cl)cc2Cl)cc1	2.5
COc1ccc(OCC(=O)N2CCN(C(=O)CCC3CCCC3)CC2)cc1	1.1
O=C(O)CCCC(=O)NCc1ccc2c(c1)OCO2	1.3
CCc1nc(C)cn1S(=O)(=O)c1ccc(Br)c(OC)c1	2
